Assay results from the supplement of paper PMC10849652.
About 8,800 targets were measured; listed, in parts, are those with a hit and a random draw of the rest. About 0.5% of all pairs of compound and target were hits. Unmarked numbers belong to inactive results.

Columns and labels:
Assay in all cases: log2 fold change, soluble protein after heating vs DMSO (PISA); higher = thermal stabilisation; K562 lysate, 10 uM; active = over 0.2 and 3.5 SD of the protein, either way, in both replicates (recomputed)
alvocidib = compound: CN1CC[C@H](c2c(O)cc(O)c3c(=O)cc(-c4ccccc4Cl)oc23)[C@H](O)C1 [alvocidib]
Summary of the method: (§1)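 Log-two fold change in thermal stability relative to solvent controls is reported from duplicates. For each sample, crude K562 extract from dounce-homogenised pellets in PBS pH 7.4 with 1 mM MgCl2, at 1 mg/mL protein, was treated with 10 μM compound for 30 min. Aliquots heated for 3 min across 48°C-58°C were pooled, brought to 0.5% NP-40 at 4°C and cleared at 21,000xg for 90 min. The supernatant was quantified by TMTpro 16plex LC-MS/MS with channel sums equalised.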

Tubastatin A = compound: CN1CCc2c(c3ccccc3n2Cc2ccc(C(=O)NO)cc2)C1 [Tubastatin A]
Summary of the method: as §1

[1] = compound: CNC(=O)C1=CC=CC=C1NC2=NC(=NC=C2Cl)NC3=C(C=C(C=C3)N4CCOCC4)OC
Summary of the method: as §1

defactinib = compound: CNC(=O)c1ccc(Nc2ncc(C(F)(F)F)c(NCc3nccnc3N(C)S(C)(=O)=O)n2)cc1 [defactinib]
Summary of the method: as §1

[2] = compound: CNc1nc(-c2ccc3c(N)n[nH]c3c2)cc(N2C[C@@H](C(=O)NC3CCCCC3)CC[C@H]2C)n1
Summary of the method: as §1

encorafenib = compound: COC(=O)N[C@@H](C)CNc1nccc(-c2cn(C(C)C)nc2-c2cc(Cl)cc(NS(C)(=O)=O)c2F)n1 [encorafenib]
Summary of the method: as §1

[3] = compound: COC(=O)[C@H](CCSC)NC(=O)C1=C(C=C(C=C1)NC[C@H](CS)N)C2=CC=CC=C2
Summary of the method: as §1

alisertib = compound: COc1cc(Nc2ncc3c(n2)-c2ccc(Cl)cc2C(c2c(F)cccc2OC)=NC3)ccc1C(=O)O [alisertib]
Summary of the method: as §1

[4] = compound: COc1cc2nc(-c3cc(F)ccc3O)nc(N[C@@H]3CNC[C@H]3C(C)(C)O)c2cc1OC
Summary of the method: as §1

gefitinib = compound: COc1cc2ncnc(Nc3ccc(F)c(Cl)c3)c2cc1OCCCN1CCOCC1 [gefitinib]
Summary of the method: as §1

lapatinib = compound: CS(=O)(=O)CCNCc1ccc(-c2ccc3ncnc(Nc4ccc(OCc5cccc(F)c5)c(Cl)c4)c3c2)o1 [lapatinib]
Summary of the method: as §1

pictilisib = compound: CS(=O)(=O)N1CCN(Cc2cc3nc(-c4cccc5[nH]ncc45)nc(N4CCOCC4)c3s2)CC1 [pictilisib]
Summary of the method: as §1

crizotinib = compound: C[C@@H](Oc1cc(-c2cnn(C3CCNCC3)c2)cnc1N)c1c(Cl)ccc(F)c1Cl [crizotinib]
Summary of the method: as §1

[5] = compound: C[C@H](C1=CC=C(C=C1)C(=O)NC2=C3C=CNC3=NC=C2)N
Summary of the method: as §1

duvelisib = compound: C[C@H](Nc1ncnc2nc[nH]c12)c1cc2cccc(Cl)c2c(=O)n1-c1ccccc1 [duvelisib]
Summary of the method: as §1

gandotinib = compound: Cc1cc(Nc2cc(CN3CCOCC3)c3nc(C)c(Cc4ccc(Cl)cc4F)n3n2)n[nH]1 [gandotinib]
Summary of the method: as §1

tozasertib = compound: Cc1cc(Nc2cc(N3CCN(C)CC3)nc(Sc3ccc(NC(=O)C4CC4)cc3)n2)n[nH]1 [tozasertib]
Summary of the method: as §1

doramapimod = compound: Cc1ccc(-n2nc(C(C)(C)C)cc2NC(=O)Nc2ccc(OCCN3CCOCC3)c3ccccc23)cc1 [doramapimod]
Summary of the method: as §1

bafetinib = compound: Cc1ccc(NC(=O)c2ccc(CN3CC[C@H](N(C)C)C3)c(C(F)(F)F)c2)cc1Nc1nccc(-c2cncnc2)n1 [bafetinib]
Summary of the method: as §1

[6] = compound: Cc1cccc(CC(=O)N2CCc3c2ccc(-c2cn(C)c4ncnc(N)c24)c3F)n1
Summary of the method: as §1

Sequence of UniProt Q27J81 (Q27J81 whole entry, looked up): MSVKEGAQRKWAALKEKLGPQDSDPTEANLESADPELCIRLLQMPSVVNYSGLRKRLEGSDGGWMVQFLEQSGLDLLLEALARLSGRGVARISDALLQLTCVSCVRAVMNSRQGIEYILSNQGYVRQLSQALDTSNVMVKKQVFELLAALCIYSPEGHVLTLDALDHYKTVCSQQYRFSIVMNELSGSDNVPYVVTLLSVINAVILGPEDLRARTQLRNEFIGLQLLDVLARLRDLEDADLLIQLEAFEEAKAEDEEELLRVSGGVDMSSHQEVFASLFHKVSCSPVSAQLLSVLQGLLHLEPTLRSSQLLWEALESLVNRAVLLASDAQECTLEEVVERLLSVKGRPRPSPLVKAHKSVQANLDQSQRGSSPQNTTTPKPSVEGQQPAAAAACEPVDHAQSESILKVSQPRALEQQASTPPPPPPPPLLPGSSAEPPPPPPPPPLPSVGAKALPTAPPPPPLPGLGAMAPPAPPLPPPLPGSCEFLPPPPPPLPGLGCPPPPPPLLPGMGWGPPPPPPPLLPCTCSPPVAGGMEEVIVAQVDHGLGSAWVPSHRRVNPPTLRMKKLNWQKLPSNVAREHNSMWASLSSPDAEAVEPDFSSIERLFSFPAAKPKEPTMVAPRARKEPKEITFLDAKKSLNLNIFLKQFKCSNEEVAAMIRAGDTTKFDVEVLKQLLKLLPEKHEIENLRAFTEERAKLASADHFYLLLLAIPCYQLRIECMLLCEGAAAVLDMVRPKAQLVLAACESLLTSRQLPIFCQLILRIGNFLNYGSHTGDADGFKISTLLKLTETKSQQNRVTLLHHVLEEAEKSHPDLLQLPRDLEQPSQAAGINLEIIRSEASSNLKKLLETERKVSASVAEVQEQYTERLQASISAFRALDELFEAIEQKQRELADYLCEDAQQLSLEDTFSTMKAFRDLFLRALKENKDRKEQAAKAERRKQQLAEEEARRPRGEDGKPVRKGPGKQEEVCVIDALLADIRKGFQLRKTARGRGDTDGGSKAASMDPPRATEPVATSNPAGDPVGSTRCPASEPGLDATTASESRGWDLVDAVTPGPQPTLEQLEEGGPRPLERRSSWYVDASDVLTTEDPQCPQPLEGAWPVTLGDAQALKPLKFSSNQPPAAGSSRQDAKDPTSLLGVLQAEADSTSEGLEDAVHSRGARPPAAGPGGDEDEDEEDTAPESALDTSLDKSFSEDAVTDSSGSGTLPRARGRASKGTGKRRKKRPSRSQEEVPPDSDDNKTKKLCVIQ
Sequence of UniProt P40939 (P40939 whole entry, looked up): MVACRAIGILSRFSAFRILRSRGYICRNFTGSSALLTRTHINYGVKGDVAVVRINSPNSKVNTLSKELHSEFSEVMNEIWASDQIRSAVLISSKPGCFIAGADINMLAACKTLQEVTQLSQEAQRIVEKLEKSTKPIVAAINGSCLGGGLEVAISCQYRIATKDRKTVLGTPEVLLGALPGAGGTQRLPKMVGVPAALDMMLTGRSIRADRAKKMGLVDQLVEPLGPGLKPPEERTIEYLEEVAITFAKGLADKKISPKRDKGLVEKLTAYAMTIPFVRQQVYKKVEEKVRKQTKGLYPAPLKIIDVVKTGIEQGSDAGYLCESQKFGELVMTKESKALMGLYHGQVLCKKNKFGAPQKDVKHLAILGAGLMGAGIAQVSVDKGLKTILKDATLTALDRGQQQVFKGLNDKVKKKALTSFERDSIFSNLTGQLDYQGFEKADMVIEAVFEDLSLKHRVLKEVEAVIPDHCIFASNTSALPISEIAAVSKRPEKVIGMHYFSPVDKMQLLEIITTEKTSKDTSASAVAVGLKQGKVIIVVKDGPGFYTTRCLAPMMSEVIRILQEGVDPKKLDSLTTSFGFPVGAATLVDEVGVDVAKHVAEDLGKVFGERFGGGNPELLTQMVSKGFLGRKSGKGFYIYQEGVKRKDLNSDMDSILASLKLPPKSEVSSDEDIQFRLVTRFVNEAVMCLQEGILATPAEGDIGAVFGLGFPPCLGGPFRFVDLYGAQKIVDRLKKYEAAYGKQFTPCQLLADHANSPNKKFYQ
Sequence of UniProt Q53GQ0 (Q53GQ0 whole entry, looked up): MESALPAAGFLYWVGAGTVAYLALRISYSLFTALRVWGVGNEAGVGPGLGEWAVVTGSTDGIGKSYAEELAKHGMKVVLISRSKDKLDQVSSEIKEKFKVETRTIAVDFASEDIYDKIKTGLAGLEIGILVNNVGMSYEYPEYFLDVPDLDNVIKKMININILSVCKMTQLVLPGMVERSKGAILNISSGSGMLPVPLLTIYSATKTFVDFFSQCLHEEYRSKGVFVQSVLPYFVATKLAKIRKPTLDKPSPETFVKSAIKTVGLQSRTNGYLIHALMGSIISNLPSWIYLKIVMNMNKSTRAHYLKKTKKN
Sequence of UniProt Q9H6K1 (Q9H6K1 whole entry, looked up): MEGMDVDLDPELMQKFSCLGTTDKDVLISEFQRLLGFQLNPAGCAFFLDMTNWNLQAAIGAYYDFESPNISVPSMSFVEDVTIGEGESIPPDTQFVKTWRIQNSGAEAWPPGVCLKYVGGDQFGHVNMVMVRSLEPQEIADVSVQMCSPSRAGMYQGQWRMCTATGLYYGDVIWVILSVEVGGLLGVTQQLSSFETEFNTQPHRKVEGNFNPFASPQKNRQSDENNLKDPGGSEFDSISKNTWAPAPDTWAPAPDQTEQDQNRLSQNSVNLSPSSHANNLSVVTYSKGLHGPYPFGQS
Sequence of UniProt P09211 (P09211 whole entry, looked up): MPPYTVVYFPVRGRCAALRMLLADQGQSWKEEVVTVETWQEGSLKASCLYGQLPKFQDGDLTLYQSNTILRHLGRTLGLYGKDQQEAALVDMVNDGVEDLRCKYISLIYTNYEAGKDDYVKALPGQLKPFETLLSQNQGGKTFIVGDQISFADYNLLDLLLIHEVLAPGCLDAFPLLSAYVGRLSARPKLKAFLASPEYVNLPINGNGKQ
Sequence of UniProt P25098 (P25098 whole entry, looked up): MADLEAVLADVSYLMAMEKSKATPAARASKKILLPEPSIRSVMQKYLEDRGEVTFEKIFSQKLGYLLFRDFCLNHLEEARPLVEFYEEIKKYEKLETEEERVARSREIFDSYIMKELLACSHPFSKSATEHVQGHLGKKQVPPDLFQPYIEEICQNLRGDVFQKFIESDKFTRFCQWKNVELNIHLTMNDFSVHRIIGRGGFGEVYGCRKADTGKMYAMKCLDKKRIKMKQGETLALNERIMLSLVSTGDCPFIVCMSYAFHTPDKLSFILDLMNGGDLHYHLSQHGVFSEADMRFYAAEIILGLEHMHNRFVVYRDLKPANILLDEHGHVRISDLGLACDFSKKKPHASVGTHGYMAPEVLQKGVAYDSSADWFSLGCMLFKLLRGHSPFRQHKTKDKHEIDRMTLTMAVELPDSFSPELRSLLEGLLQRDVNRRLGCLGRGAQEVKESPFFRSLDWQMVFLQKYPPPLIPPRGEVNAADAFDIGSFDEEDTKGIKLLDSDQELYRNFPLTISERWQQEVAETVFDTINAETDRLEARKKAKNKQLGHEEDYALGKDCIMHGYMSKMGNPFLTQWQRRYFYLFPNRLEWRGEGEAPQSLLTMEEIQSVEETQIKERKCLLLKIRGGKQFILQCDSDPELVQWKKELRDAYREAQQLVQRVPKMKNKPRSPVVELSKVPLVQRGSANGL
Sequence of UniProt Q9H4A6 (Q9H4A6 whole entry, looked up): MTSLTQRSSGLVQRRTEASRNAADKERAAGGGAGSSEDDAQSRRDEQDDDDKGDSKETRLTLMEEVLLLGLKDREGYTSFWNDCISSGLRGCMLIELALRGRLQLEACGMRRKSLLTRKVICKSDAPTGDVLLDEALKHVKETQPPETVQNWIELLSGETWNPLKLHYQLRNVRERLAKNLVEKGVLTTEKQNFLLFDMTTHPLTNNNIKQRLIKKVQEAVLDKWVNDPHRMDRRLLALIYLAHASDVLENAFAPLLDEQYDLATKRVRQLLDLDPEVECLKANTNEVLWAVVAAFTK
Sequence of UniProt Q96SY0 (Q96SY0 whole entry, looked up): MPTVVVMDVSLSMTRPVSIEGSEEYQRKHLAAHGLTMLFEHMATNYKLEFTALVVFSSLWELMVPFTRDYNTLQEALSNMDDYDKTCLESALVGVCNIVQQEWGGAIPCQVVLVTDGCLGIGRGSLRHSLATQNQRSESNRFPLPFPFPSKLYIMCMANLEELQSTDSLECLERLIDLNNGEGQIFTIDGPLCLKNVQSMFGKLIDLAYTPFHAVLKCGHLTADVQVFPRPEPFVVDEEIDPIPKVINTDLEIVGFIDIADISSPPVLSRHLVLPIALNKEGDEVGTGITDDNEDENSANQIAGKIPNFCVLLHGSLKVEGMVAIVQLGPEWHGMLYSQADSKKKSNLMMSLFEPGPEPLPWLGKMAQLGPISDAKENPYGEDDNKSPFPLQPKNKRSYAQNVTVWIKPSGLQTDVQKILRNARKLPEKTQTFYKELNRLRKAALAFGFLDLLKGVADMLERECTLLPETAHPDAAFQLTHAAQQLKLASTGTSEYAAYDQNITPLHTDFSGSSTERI
Sequence of UniProt P50053 (P50053 whole entry, looked up): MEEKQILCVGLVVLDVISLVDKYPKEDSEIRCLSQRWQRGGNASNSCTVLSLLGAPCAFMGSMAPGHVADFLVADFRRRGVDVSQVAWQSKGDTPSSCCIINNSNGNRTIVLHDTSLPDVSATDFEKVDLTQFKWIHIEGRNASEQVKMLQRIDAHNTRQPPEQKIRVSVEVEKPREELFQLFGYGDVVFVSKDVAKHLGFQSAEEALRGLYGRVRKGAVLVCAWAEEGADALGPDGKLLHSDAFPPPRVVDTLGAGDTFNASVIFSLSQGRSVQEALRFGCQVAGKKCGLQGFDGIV
Sequence of UniProt Q9ULR0 (Q9ULR0 whole entry, looked up): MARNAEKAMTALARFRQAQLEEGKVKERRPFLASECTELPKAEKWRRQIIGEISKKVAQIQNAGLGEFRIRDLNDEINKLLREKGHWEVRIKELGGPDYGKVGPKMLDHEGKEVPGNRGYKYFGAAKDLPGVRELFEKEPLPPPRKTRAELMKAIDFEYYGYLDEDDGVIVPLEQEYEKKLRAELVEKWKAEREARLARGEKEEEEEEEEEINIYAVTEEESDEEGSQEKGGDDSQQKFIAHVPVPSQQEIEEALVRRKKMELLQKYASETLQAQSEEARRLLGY

Row | Target | log2 fold change (alvocidib) | log2 fold change (Tubastatin A) | log2 fold change [1] | log2 fold change (defactinib) | log2 fold change [2] | log2 fold change (encorafenib) | log2 fold change [3] | log2 fold change (alisertib) | log2 fold change [4] | log2 fold change (gefitinib) | log2 fold change (lapatinib) | log2 fold change (pictilisib) | log2 fold change (crizotinib) | log2 fold change [5] | log2 fold change (duvelisib) | log2 fold change (gandotinib) | log2 fold change (tozasertib) | log2 fold change (doramapimod) | log2 fold change (bafetinib) | log2 fold change [6]
1 | ISY1 isoform 1 (UniProt Q9ULR0) | -0.05 | -0.03 | 0.013 | 0.082 | 0.366 (active) | -0.03 | -0.149 | -0.012 | 0.016 | 0.075 | -0.033 | 0.011 | 0.01 | -0.022 | 0.019 | 0.078 | -0.035 | 0.016 | -0.013 | 0.016
2 | HSD17B12 (UniProt Q53GQ0) | 0.012 | -0.089 | -0.11 | -0.021 | -0.046 | -0.016 | 0.035 | 0.022 | 0.009 | -0.131 | 0.31 (active) | -0.034 | -0.025 | -0.158 | -0.08 | 0.41 (active) | 0.011 | 0.047 | -0.019 | 0.149
3 | GLUD2 (UniProt P49448) | -0.029 | 0.12 | 0.053 | 0.061 | 0.02 | 0.066 | 0.115 | -0.06 | -0.021 | 0.036 | -0.009 | 0.144 | -0.097 | -0.004 | 0.001 | 0.099 | 0.03 | -0.028 | 0.049 | 0.024
4 | GSTP1 (UniProt P09211) | 0.04 | -0.057 | -0.017 | 0.008 | -0.036 | -0.052 | 0.061 | 0.037 | -0.008 | 0.007 | -0.015 | 0.021 | -0.018 | -0.025 | 0.001 | -0.035 | -0.007 | -0.006 | 0.01 | 0.003
5 | INTS3 (UniProt Q68E01) | -0.003 | 0.012 | 0.003 | 0.012 | -0.002 | -0.027 | 0.072 | -0.031 | 0.005 | 0.047 | -0.05 | -0.005 | -0.016 | 0.02 | -0.005 | -0.104 | 0.018 | 0.106 | -0.07 | -0.052
6 | INF2 (UniProt Q27J81) | -0.027 | -0.062 | 0.022 | 0.117 | -0.104 | -0.068 | 0.083 | -0.008 | -0.01 | -0.009 | 0.024 | -0.019 | -0.043 | 0.002 | -0.051 | -0.001 | 0.04 | 0.049 | -0.068 | 0.128
7 | INTS14 (UniProt Q96SY0) | -0.001 | -0.066 | 0.032 | 0.025 | 0.02 | 0.006 | -0.1 | -0.018 | 0.015 | -0.003 | 0 | 0.016 | 0.005 | 0.038 | 0.012 | -0.035 | -0.011 | -0.012 | 0.009 | -0.027
8 | ILRUN (UniProt Q9H6K1) | 0.031 | -0.059 | 0.047 | -0.01 | -0.004 | 0.052 | -0.03 | 0.123 | 0.056 | 0.115 | -0.045 | -0.033 | 0.009 | -0.025 | 0.016 | 0.012 | 0.013 | -0.028 | -0.023 | -0.017
9 | HMGN4 (UniProt O00479) | 0.581 | -0.001 | 0.01 | 0.122 | 0.235 | -0.072 | -0.046 | -0.074 | -0.036 | 0.111 | 0.038 | -0.044 | 0.047 | 1.19 (active) | -0.074 | -0.421 | 0.078 | -0.163 | 0.6 | -0.551
10 | HNRNPUL2 (UniProt Q1KMD3) | -0.001 | 0.007 | 0.004 | 0.002 | -0.009 | -0.023 | 0.105 | 0.009 | 0.019 | -0.023 | -0.037 | -0.028 | -0.033 | -0.002 | 0.012 | -0.005 | 0.009 | -0.008 | -0.009 | 0.043
11 | HDLBP, A0A024R4E5 | -0.004 | -0.082 | 0.01 | 0.001 | 0.004 | 0.028 | 0.073 | -0.005 | 0.003 | 0.003 | 0.005 | -0.017 | -0.028 | 0.002 | -0.003 | -0.03 | 0.006 | 0.018 | -0.049 | 0.013
12 | HADHA (UniProt P40939) | -0.011 | -0.003 | 0.069 | -0.042 | 0.037 | -0.063 | 0.088 | -0.017 | -0.041 | 0.021 | 0.1 | 0.077 | 0.063 | -0.01 | 0.037 | 0.129 | -0.013 | 0.207 | 0.032 | -0.053
13 | GOLPH3 (UniProt Q9H4A6) | 0.001 | -0.123 | 0.075 | 0.015 | -0.1 | 0.051 | -0.6 (active) | -0.018 | -0.024 | -0.011 | 0.007 | -0.013 | -0.123 | -0.049 | 0.005 | 0.034 | 0.025 | 0.031 | -0.073 | 0.045
14 | KHK isoform 2 (UniProt P50053) | 0.058 | -0.001 | -0.057 | -0.038 | -0.068 | 0.03 | -0.02 | 0.008 | 0.083 | -0.038 | -0.066 | -0.015 | -0.032 | 0.248 (active) | 0 | -0.058 | 0.018 | 0.031 | 0.001 | -0.163
15 | INPPL1 (UniProt O15357) | -0.001 | -0.177 | 0.039 | 0 | -0.001 | 0.009 | 0.037 | 0.036 | -0.013 | 0.01 | 0.023 | 0.006 | -0.047 | -0.05 | -0.004 | -0.065 | 0.029 | 0.01 | -0.05 | 0.03
16 | GRK2 (UniProt P25098) | 0.001 | -0.08 | 0.068 | 0.106 | 0.044 | 0.001 | 0.086 | -0.042 | 0.066 | -0.041 | -0.063 | 0.015 | -0.038 | 0.024 | 0.017 | 0.077 | -0.02 | 0.033 | -0.017 | -0.035
